The record followed here is PubChem BioAssay (NCI).

About 83,000 compounds went through this panel and 20% of them were active in at least one assay; those are over-represented in the sample as a whole.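 How to read the values: 0–100, growth inhibition (40 = 60% inhibited); 0, no net growth; -100 to 0, cell death (-40 = 40% of starting cells died; -100 = all dead).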 Unmarked numbers belong to inactive results. The source made the active and inactive calls. The calls were made as follows: active = growth percent below 10; inactive = the rest.

What all share (assay): NCI-60 one-dose screen, 48 h (100 = growth as untreated, 0 = no growth, -100 = all killed)
Common to all, as to settings: 10 µM unless noted

Experiment [1] relates to DU-145 prostate.
The subject of experiment [2] is K-562 leukemia.
Experiment [3] concerns MALME-3M melanoma.
Experiment [4] concerns MDA-MB-231 breast.
Experiment [5] relates to RXF 393 renal.
In experiment [6] the test system is SF-268 CNS.
Experiment [7] deals with SF-295 CNS.
For experiment [8], the system named is SF-539 CNS.
Experiment [9] has as its system UACC-257 melanoma.
Experiment [10] concerns M14 melanoma.

Consider `CC1CCCN(CCCCCOc2ccc3oc4ccc(Cl)cc4c(=O)c3c2)C1` (stereo not given), for which the growth was 84.7% in [1]; 16.8% in experiment [2]; 52% in [3]; 62.3% in experiment [4]; 72% in [5]; 81.2% in [6]. Further, the growth in experiment [7] is 83.1%; in [8] it was 66.6%; in [9], -17.9% (active); in experiment [10] it was -17.5% (active).
As for `CCOC(=O)C(=Cc1c(-c2ccccc2)[nH]c2ccccc12)C(=O)OCC`, the growth in [1] is 58.7%; in [2], -6.49% (active); in [3], 95.5%; in experiment [4], 63.3%; in experiment [5], 51.9%; in [6], 60.7%. For the same compound, the growth in experiment [7] was -10.2% (active); in experiment [8], 88.1%; in [9], 44.3%; in [10], 47.8%.
Consider `C=C1C(=O)O[C@H]2[C@H]1CC/C(COC(=O)n1ccnc1)=C\CC[C@@]1(C)O[C@@H]21`, for which the growth was 96.8% in experiment [1]; 86.7% in [2]; 90.8% in experiment [3]; 95.9% in experiment [4]; 102% in experiment [5]; 110% in experiment [6]. Also, the growth was 100% in [7], 102% in experiment [8], 90.7% in experiment [9] and 84.3% in experiment [10].
For `Cc1nccc2c3ccc(OCc4cn(-c5ccc(Cl)cc5)nn4)cc3n(CC(C)C)c12`, the growth in [1] was 54.1%; in experiment [2] it was 8.22% (active); in experiment [3] it was 0.392% (active); in [4], 27.8%; in experiment [5], 0.754% (active); in experiment [6], 57.3%. The growth is 15.4% in experiment [7], 22.2% in experiment [8], 4.16% (active) in experiment [9] and 23.2% in experiment [10].
On to `CN1CCN(CC#CCOC(=O)CNC(=O)[C@]23CCC(C)(C)C[C@H]2C2=CC[C@@H]4[C@@]5(C)CC[C@H](O)C(C)(C)[C@@H]5CC[C@@]4(C)[C@]2(C)CC3)CC1`, for which the growth in experiment [1] is 96.7%; in experiment [2], 70.1%; in experiment [3], 92.5%; in [4], 95.5%; in [5] it was 78.1%; in experiment [6], 88%. The growth in experiment [7] is 96.9%; in experiment [8] it was 83.5%; in experiment [9], 95.1%; in [10], 96.8%.
As for `CC(C)(C#N)c1cc(F)cc(C(=O)Nc2cc(Nc3ncccc3-c3ncnc4nc[nH]c34)ccc2F)c1`, the growth in [1] was 56.1%; in experiment [2], 5.97% (active); in experiment [3], -28.4% (active); in experiment [4], 22.4%; in experiment [5], 34.1%; in [6] it was 60.6%. Also, the growth is 46.1% in experiment [7], 20.8% in experiment [8], 23.7% in experiment [9] and 5.28% (active) in [10].
As for `Cc1c(Cl)cccc1NC(=O)c1sc2nc3c(cc2c1N)CN(Cc1ccccc1)CC3`, the growth is 30.5% in experiment [1]; 10% in [2]; 49.5% in [3]; 86.3% in [4]; 68.8% in experiment [5]; 42.3% in experiment [6]. The growth in experiment [7] was 21.8%; in experiment [8], 39.3%; in experiment [9] it was 63.6%; in experiment [10], 26.8%.
As for `NC(=O)C(O)(c1ccccc1)c1ccccc1`, the growth was 105% in experiment [1]; 99.6% in [2]; 113% in [3]; 108% in experiment [4]; 123% in experiment [5]; 110% in experiment [6]. Moreover, the growth in experiment [7] is 99.7%; in experiment [8], 103%; in experiment [9], 91.8%; in [10], 97.1%.
In the case of `CCCCN(CCCC)CC(CN(CC)CC)OC(=O)Nc1ccccc1` (stereo not given), the growth in experiment [1] was 99.9%; in [2], 76%; in experiment [3], 90.3%; in [4], 69.7%; in experiment [5], 95.1%; in experiment [6], 94.9%. Further, the growth in experiment [7] was 77.5%; in [8], 94.4%; in experiment [9], 111%; in [10], 80.9%.
On to `COc1ccc(C2N(c3cc(OC)c(OC)c(OC)c3)C(=O)C2(F)F)cc1F` (stereo not given), for which the growth in experiment [1] is 25.2%; in experiment [2], 10.5%; in [3], 64.1%; in experiment [4] it was 54%; in experiment [5], 49.4%; in experiment [6], 52.9%. Moreover, the growth in [7] was 48.3%; in experiment [8] it was 21.6%; in [9] it was 50%; in experiment [10], 24.2%.
For `CC[C@]12C=CCN3CC[C@@]4(c5cc(NC(=O)CCC(=O)O[C@H]6CC[C@H]7[C@@H]8CC[C@H]9CC(=O)CC[C@]9(C)[C@H]8CC[C@]67C)c(OC)cc5N(C)[C@H]4[C@@](O)(C(=O)OC)[C@@H]1OC(C)=O)[C@@H]32`, the growth in experiment [1] is 86.8%; in experiment [2] it was 41.7%; in experiment [3], 77.7%; in [4], 83%; in [5] it was 66.2%; in experiment [6], 74.3%. Besides, the growth in experiment [7] was 68.4%; in [8], 74.1%; in experiment [9], 94.5%; in [10], 67.5%.
Regarding `COCCc1n(Cc2ccc3ccccc3c2)c2ccccc2[n+]1Cc1ccc2ccccc2c1`, the growth was 2.65% (active) in experiment [1]; -67.8% (active) in [2]; -69.5% (active) in experiment [3]; -74.7% (active) in [4]; -44.3% (active) in experiment [5]; -58.4% (active) in experiment [6]. The growth in experiment [7] is -32.7% (active); in experiment [8] it was -8.99% (active); in experiment [9] it was -29.3% (active); in experiment [10], -72.2% (active).
For `COc1ccc(-c2cc(C(=O)N3N=C(c4ccc(N)cc4)CC3c3ccc(OC)cc3)c3cc(OC)ccc3n2)cc1` (stereo not given), the growth in experiment [1] was 80.2%; in experiment [2], 11.8%; in experiment [3], 71.3%; in experiment [4] it was 73.6%; in [5], 68.2%; in experiment [6], 54.9%. Also, the growth was 64.1% in [7], 34% in experiment [8], 60.8% in [9] and 38.4% in [10].
